Assay results published in PubChem BioAssay (Tox21).
Several values for one entry are separate records, joined by “and”; a condition that tells them apart may be missing. Identical values can stand only once. Results filed as inconclusive are left out. Some compounds were tested as several samples or in several runs, with calls that do not always agree. Activity calls are given as the source filed them. Unless noted, the call rests on the fitted dose curve; in most records, active means well fitted curve in the direction sought with a large enough effect in the repeat runs; inconclusive means weak or mixed curves; inactive means no such curve, though single readings can be large; an effect the other way counts as inactive or inconclusive.

What was measured:
[1] = A CellTox Green Cytotoxicity Assay to monitor cytotoxicity in HepG2 cells - 8 hour (AID 1224890); further: nearly all actives have a fitted effect of over 45% in size
Outline: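 Cells and non-lytic dye reagent are dispensed together (600 HepG2 cells/well) and incubated 5 h before DMSO compound transfer. Kinetic fluorescence is then recorded in the same wells during 40 h at 37 C.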

[2] = qHTS assay to identify small molecule antagonists of the estrogen receptor alpha (ER-alpha) signaling pathway using the BG1 cell line in the presence of 0.1 nM 17-beta-estradiol - cell viability counter screen (AID 1259241); further: nearly all actives have a fitted effect of over 40% in size
Outline: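 CellTiter-Fluor read (30 min, 37C) on ER-alpha/ERE-luc VM7Luc4E2 cells; 22 hr compound treatment; agonist 0.1 nM E2 final; same-well multiplex.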

[3] = qHTS assay to identify small molecule antagonists of the androgen receptor (AR) signaling pathway using the MDA cell line in the presence of 0.5 nM R1881 - cell viability counter screen (AID 1259242); further: nearly all actives have a fitted effect of over 45% in size
Outline: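 Steps: plate MDA-kb2 cells, rest 5 hr at 37C without CO2; pin in compounds in DMSO; add R1881 to 0.5 nM final; incubate 16 hr; add CellTiter-Fluor, 30 min; read fluorescence.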

[4] = biological target: Androgen receptor (Homo sapiens) (UniProt P10275); assay: qHTS assay to identify small molecule antagonists of the androgen receptor (AR) signaling pathway using the MDA cell line in the presence of 0.5 nM R1881 (AID 1259243); further: nearly all actives have a fitted effect of over 50% in size
Chain of Androgen receptor (Homo sapiens) (P10275 whole entry, looked up): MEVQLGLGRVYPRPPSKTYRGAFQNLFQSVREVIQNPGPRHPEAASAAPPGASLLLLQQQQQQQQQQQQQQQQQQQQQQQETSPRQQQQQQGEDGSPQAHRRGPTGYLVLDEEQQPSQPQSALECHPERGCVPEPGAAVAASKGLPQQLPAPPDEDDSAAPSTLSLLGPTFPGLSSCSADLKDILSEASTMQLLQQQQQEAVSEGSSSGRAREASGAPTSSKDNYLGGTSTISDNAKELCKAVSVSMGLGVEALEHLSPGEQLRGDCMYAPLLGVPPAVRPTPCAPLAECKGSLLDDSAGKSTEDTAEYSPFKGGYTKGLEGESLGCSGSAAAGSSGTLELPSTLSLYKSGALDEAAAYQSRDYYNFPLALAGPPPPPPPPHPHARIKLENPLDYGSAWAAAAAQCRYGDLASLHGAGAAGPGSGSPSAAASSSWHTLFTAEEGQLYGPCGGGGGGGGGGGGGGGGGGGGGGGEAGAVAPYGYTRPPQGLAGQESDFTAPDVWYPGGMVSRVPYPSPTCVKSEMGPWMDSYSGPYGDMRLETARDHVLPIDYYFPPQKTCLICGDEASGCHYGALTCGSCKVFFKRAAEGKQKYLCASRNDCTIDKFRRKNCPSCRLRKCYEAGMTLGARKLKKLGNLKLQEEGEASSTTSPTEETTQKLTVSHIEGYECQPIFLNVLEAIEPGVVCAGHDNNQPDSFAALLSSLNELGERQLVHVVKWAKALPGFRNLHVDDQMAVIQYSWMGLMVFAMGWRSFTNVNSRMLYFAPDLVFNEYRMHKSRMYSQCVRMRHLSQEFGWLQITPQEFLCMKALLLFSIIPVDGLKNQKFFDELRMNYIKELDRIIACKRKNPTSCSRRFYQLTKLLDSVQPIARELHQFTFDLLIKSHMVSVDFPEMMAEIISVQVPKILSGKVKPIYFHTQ
Outline: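 Stably transfected MDA-kb2 cells express luciferase from an MMTV promoter bearing both AR and GR response elements. Compounds plus 0.5 nM R1881 (final) were incubated 16 hr at 37C without CO2, then luminescence measured.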

[5] = qHTS assay to identify small molecule HDAC inhibitors (AID 1259364);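 further: wild-type HCT-116 cells with endogenous class I/II HDAC activity; top concentration of the series differs between compounds; nearly all actives have a fitted effect of over 45% in size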
Outline: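 Cells (HCT-116, wild type) are seeded at 1,500 per well, incubated overnight, treated with compound in DMSO for 2 hr, then developed with HDAC-Glo I/II reagent for 30 min at room temperature.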

[6] = qHTS assay to identify small molecule HDAC inhibitors - cell viability counter screen (AID 1259365); further: series mostly up to about 92 µM; nearly all actives have a fitted effect of over 50% in size
Outline: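 To flag cytotoxic hits, 1,500 wild-type HCT-116 cells per well, plated the day before, receive test compounds for 2hr at 37 C before CellTiter-Glo reagent and a luminescence read.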

[7] = qHTS assay to identify small molecule agonists of the sonic hedgehog signaling (Shh) pathway - cell viability counter screen (AID 1259366); further: nearly all actives have a fitted effect of over 50% in size; further: potency means the concentration at half of the fitted maximal effect
Outline: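 Fluorescence from CellTiter-Fluor reports live cells in this counter screen. NIH/3T3-derived Gli1-Luc reporter cells receive test compounds for 24hr at 37C; reagent goes in at 23hr.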

[8] = qHTS assay to identify small molecule antagonists of the sonic hedgehog signaling (Shh) pathway - cell viability counter screen (AID 1259367); further: nearly all actives have a fitted effect of over 55% in size; further: potency means the concentration at half of the fitted maximal effect
Outline: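 Conditioned medium drove Shh signaling in 3T3 Gli1-Luc cells exposed to compounds at 37C and 5% CO2. Viability was determined from CellTiter-Fluor fluorescence, with reagent incubated 1 hr after 23 hr of treatment.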

[9] = qHTS assay to identify small molecule agonists of the sonic hedgehog signaling (Shh) pathway (AID 1259368; calls by dose curve;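 further: NIH/3T3-derived 3T3Gli1-Luc cells carrying a stable Gli1-driven firefly luciferase reporter; series mostly up to about 92 µM; nearly all actives have a fitted effect of over 15% in size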)
Outline: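 Cells of a mouse NIH/3T3 clone stably expressing luciferase under the Gli1 transcriptional response element are exposed to test chemicals for 24 hr at 37 C. Pathway activation is detected as a rise in luminescence.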

[10] = biological target: Estrogen receptor beta (Homo sapiens) (UniProt Q92731); assay: qHTS assay to identify small molecule agonists of the estrogen receptor beta (ER-beta) signaling pathway (AID 1259377; active means well fitted activation curve with a large enough effect in the signal ratio in the repeat runs, not every such curve was filed as active; the % refers to the signal ratio; further: potency means the concentration at half of the fitted maximal effect)
Chain of Estrogen receptor beta (Homo sapiens) (Q92731 whole entry, looked up): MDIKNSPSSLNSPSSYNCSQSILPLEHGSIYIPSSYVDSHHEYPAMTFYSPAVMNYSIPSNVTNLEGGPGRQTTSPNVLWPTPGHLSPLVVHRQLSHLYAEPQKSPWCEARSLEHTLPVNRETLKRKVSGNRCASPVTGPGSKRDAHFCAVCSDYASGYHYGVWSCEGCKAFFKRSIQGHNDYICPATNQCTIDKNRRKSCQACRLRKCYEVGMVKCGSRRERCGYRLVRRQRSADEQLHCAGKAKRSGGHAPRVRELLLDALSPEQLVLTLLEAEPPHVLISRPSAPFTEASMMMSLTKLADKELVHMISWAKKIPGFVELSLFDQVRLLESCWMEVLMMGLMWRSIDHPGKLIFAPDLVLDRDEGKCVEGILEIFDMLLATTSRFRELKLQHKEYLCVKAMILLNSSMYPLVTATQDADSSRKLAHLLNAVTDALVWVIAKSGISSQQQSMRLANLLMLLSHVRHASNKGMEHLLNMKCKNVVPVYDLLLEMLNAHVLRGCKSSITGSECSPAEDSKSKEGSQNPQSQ
Outline: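 Screening used GripTite ER-beta-UAS-bla cells held in 2% charcoal-stripped FBS medium. After overnight (16 hr) compound incubation at 37C, beta-lactamase activity was detected with a FRET substrate by fluorescence.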

[11] = qHTS assay to identify small molecule agonists of the androgen receptor (AR) signaling pathway in the presence of an antagonist - cell viability counter screen (AID 1259379);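 further: MDA-kb2 human breast cancer cells carrying an MMTV luciferase reporter; series mostly up to about 92 µM; nearly all actives have a fitted effect of over 25% in size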
Outline: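 Cytotoxicity is assessed by CellTiter-Fluor in MDA-kb2 cells carrying an MMTV-driven luciferase reporter. Cells receive 3.0uM nilutamide plus compounds at 15 concentrations and incubate 16 hr at 37C without CO2 before fluorescence reading.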

[12] = qHTS assay to identify small molecule agonists of the estrogen receptor beta (ER-beta) signaling pathway - cell viability counter screen (AID 1259380); further: nearly all actives have a fitted effect of over 30% in size; further: potency means the concentration at half of the fitted maximal effect
Outline: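 Cytotoxicity is measured in parallel with the reporter screen: after 16 hr compound exposure at 37C and a 2 hr LiveBLAzer step, CellTiter-Glo is added to the same ER-beta-UAS-bla HEK293T wells and luminescence read after 30 min.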

[13] = biological target: Androgen receptor (Homo sapiens) (UniProt P10275); assay: qHTS assay to identify small molecule agonists of the androgen receptor (AR) signaling pathway in the presence of an antagonist (AID 1259381; calls by dose curve; further: nearly all actives have a fitted effect of over 15% in size)
Outline: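 Agonist-mode confirmation screen: human MDA-kb2 cells stably expressing luciferase under an MMTV promoter bearing AR and GR response elements, co-treated with 3.0uM nilutamide (final). Luminescence measured after 16hr compound incubation.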

[14] = qHTS assay to identify small molecule antagonists of the estrogen receptor beta (ER-beta) signaling pathway - cell viability counter screen (AID 1259382); further: nearly all actives have a fitted effect of over 55% in size; further: potency means the concentration at half of the fitted maximal effect
Outline: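 Cytotoxicity counter screen multiplexed with the beta-lactamase antagonist assay: GripTite HEK293T ER-beta-bla cells were treated 16 hr with test chemicals in the presence of 1nM 17-beta-estradiol, and viability was measured by CellTiter-Glo.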

[15] = biological target: Estrogen receptor (Homo sapiens) (UniProt P03372); assay: qHTS assay to identify small molecule antagonists of the estrogen receptor alpha (ER-alpha) signaling pathway using the BG1 cell line in the presence of 0.1 nM 17-beta-estradiol (AID 1259244); further: nearly all actives have a fitted effect of over 50% in size; further: potency means the concentration at half of the fitted maximal effect
Chain of Estrogen receptor (Homo sapiens) (P03372 whole entry, looked up): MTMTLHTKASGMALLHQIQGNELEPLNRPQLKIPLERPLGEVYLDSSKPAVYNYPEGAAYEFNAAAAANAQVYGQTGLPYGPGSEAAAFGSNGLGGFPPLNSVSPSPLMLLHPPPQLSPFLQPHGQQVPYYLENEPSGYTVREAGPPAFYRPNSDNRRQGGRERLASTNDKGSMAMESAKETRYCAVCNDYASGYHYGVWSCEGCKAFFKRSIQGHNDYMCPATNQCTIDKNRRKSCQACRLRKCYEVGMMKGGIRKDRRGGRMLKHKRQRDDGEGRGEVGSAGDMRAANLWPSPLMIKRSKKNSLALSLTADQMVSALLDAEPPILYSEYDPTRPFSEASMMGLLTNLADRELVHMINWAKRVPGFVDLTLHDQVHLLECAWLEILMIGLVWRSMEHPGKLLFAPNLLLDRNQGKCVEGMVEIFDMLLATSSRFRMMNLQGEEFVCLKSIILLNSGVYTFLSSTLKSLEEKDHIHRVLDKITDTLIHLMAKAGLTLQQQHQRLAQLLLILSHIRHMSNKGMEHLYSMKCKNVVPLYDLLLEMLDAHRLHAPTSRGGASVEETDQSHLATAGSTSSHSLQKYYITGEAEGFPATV
Outline: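 Antagonist mode: compounds in DMSO are pinned onto VM7Luc4E2 reporter cells, 0.1 nM final 17beta-estradiol is added, and after 22 h at 37C luciferase luminescence is measured with ONE-Glo.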

[16] = qHTS assay to identify small molecule phospholipidosis (PLD) inducers (AID 1259344; active means well fitted curve in the direction sought with a large enough effect; an effect the other way counts as inactive or inconclusive)
Outline: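 After 4 h attachment on collagen I, HepG2 cells were dosed with compound alongside LipidTOX Red, kept 24 h at 37 C, fixed, and imaged for lamellar phospholipid pits.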

[17] = qHTS assay to identify small molecule agonists or antagonists of the thyroid stimulating hormone receptor (TSHR) signaling pathway - wild type cell line counter screen (AID 1259384; calls by dose curve)
Outline: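 Wild-type HEK293 cells were plated 18 h at 37 C/5% CO2, pin-dosed with compound plus Ro20-1724 medium, held 30 min at room temperature, then given cAMP-d2 and anti-cAMP-cryptate; fluorescence was read after 1 h. Fifteen concentrations, triplicate.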

[18] = qHTS assay to identify small molecule antagonists of the sonic hedgehog signaling (Shh) pathway (AID 1259369; calls by dose curve; further: nearly all actives have a fitted effect of over 45% in size; further: potency means the concentration at half of the fitted maximal effect)
Outline: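 Cells are plated and held 4hr at 37 C, compounds (DMSO) are pinned in, conditioned medium is added to stimulate the pathway, and after 24hr luciferase reagent is added for 30min before luminescence is read.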

[19] = biological target: Estrogen receptor beta (Homo sapiens) (UniProt Q92731); assay: qHTS assay to identify small molecule antagonists of the estrogen receptor beta (ER-beta) signaling pathway (AID 1259378; active means well fitted inhibition curve with a large enough effect in the signal ratio in the repeat runs, not every such curve was filed as active; the % refers to the signal ratio; further: potency means the concentration at half of the fitted maximal effect)
Outline: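 ER-beta-UAS-bla HEK293T (GripTite) cells in 2% charcoal-stripped FBS medium were preincubated 6 hr at 37C, dosed with compound, then stimulated with 1 nM E2 (final) for 16 hr; beta-lactamase reporter read by B/G FRET fluorescence after 2 hr substrate loading.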

[20] = biological target: Estrogen receptor (Homo sapiens) (UniProt P03372); assay: qHTS assay to identify small molecule agonists of the estrogen receptor alpha (ER-alpha) signaling pathway in the presence of an antagonist (AID 1259383; calls by dose curve; further: top concentration of the series differs between compounds; nearly all actives have a fitted effect of over 15% in size)
Outline: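 Agonist-mode confirmation in the presence of the ER antagonist ICI-182,780 at 10.0nM final. Breast-derived VM7Luc4E2 reporter cells were exposed to compounds for 22hr, and ERE-driven luciferase was quantified by luminescence.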

Measured: Potency

c1ccc2cc(Nc3ccc(Nc4ccc5ccccc5c4)cc3)ccc2c1
not listed: [15] | [16] | [17] | [18] | [19] | [20]
inactive: all other assays above

CC1=CCC(C(C)(C)O)CC1 (stereo not drawn)
not listed: [10] | [18] | [19] | [20]
inactive: all other assays above

O=[N+]([O-])c1ccc2c(c1)Cc1ccccc1-2
not listed: [4] | [13] | [16]
inactive: all other assays above

C#C[C@]1(O)CC[C@H]2[C@@H]3CCC4=Cc5oncc5C[C@]4(C)[C@H]3CC[C@@]21C
active: [15] 30.6 µM | [18] 2.17 µM and 11.9 µM | [19] 15.4 µM | [12] 61.1 µM and 29.8 µM | [14] 48.6 µM and 26.6 µM
not listed: [4] | [10] | [11] | [13] | [20]
inactive: all other assays above

CCOCCOCCO
not listed: [10] | [15] | [16] | [19] | [20]
inactive: all other assays above

CC(C(=O)O)c1cccc(C(=O)c2ccccc2)c1 (stereo not drawn)
not listed: [4] | [13] | [20]
inactive: all other assays above

CCCc1c(OCCCCc2nn[nH]n2)ccc(C(C)=O)c1O
active: [12] 68.6 µM
not listed: [4] | [7] | [10] | [13] | [19] | [20]
inactive: all other assays above

CC(C)=CCCC(C)CCO (stereo not drawn)
not listed: [4] | [13] | [16] | [18] | [19]
inactive: all other assays above

CCCCOCCOCCOCCO
not listed: [4] | [13] | [16] | [18] | [20]
inactive: all other assays above

Oc1ccc(O)cc1
active: [7] 10.8 µM and 24.3 µM and 26.6 µM | [8] 30.5 µM and 54.5 µM | [18] 4.3 µM and 2.17 µM and 6.68 µM
not listed: [4] | [10] | [13] | [19] | [20]
inactive: all other assays above

C#C[C@]1(O)CC[C@H]2[C@@H]3CCc4cc(OC)ccc4[C@H]3CC[C@@]21C
active: [12] 21.7 µM
not listed: [4] | [7] | [10] | [11] | [13] | [14] | [19] | [20]
inactive: all other assays above

c1ccc2c(c1)c1cccc3ccc4cccc2c4c31
60.7 µM (active) and inactive: [10]
not listed: [16]
inactive: all other assays above

COC(C)COC(C)COC(C)CO (stereo not drawn)
not listed: [7] | [16] | [19] | [20]
inactive: all other assays above

C=C(C)C1CC=C(C)CC1 (stereo not drawn)
not listed: [4] | [10] | [13] | [17] | [19]
inactive: all other assays above

C=C(C)C(=O)OCCOC(=O)C(=C)C
not listed: [16] | [19]
inactive: all other assays above
